# System: MAP2K5
row,SMILES,Kinases covered
1,COc1cc2nccc(Nc3ccc(OCc4ccc(NC(C)=O)cc4)cc3)c2cc1OC [GW440135],MAP2K5
2,COc1cc2ncn(-c3cc(OCC4CCCO4)c(C(N)=O)s3)c2cc1OC (stereo not shown) [GSK204607],MAP2K5
3,COc1cc(Nc2nccc(N3CCC(NC(=O)Nc4cc(C)ccc4C)C3)n2)cc(OC)c1OC (stereo not shown) [GSK1379762],MAP2K5
4,Cc1ccc(C(=O)Nc2ccc(Nc3ccnc4cc(-c5ccccn5)ccc34)cc2O)cc1 [GW440146],MAP2K5

# System: MAPK10
row,SMILES,Kinases covered
1,CCc1nc(-c2cccc(C)c2)c(-c2ccncc2)s1 [TPKI-106],MAPK10
2,O=C(O)/C=C/C(=O)O.OCCCNc1nccc(-c2c(-c3ccc(F)cc3)nn3cc(C(F)(F)F)ccc23)n1 [GW569293E],MAPK10
3,Nc1nccc(-c2c(-c3ccc(F)cc3)ncn2C2CCN(Cc3ccccc3)CC2)n1 [SB-219980],MAPK10
4,COC(=O)c1c(-c2ccccc2)c2cc(Br)ccc2c(=O)n1Cc1ccc(S(C)(=O)=O)cc1 [TPKI-100],MAPK10
5,Fc1ccc(-c2nn3ccccc3c2-c2ccncc2)cc1 [GW434756X],MAPK10
6,CCC(=O)c1c(-c2ccccc2)c2cc(Cl)ccc2c(=O)n1Cc1cc(S(C)(=O)=O)n(CC(N)=O)n1 [TPKI-105],MAPK10

# From article PMC7826789 (International Journal of Molecular Sciences, 2021)
